A word on the inhibition: it is the relative decrease from the control value, in per cent.

Molecules are shown by their SMILES. The list shows a part of the results. The source made the active and inactive calls.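 The calls were made as follows: active = inhibition at or below a set negative limit, negative inhibition meaning the enzyme was activated; inactive = the rest.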

The target in this assay is Hexokinase HKDC1 (Homo sapiens) (UniProt Q2TB90). The experiment in a line: HKDC1 hexokinase activators, confirmation, biochemical, single concentration (AID 504708). The conditions noted are these: recombinant HKDC1, G6PDH/diaphorase resazurin fluorescence; at 20 µM; stronger effect = lower value. (Resazurin is reduced to fluorescent resorufin, in cell work by metabolically active cells.)
Chain of Hexokinase HKDC1 (Homo sapiens) (Q2TB90 whole entry, looked up): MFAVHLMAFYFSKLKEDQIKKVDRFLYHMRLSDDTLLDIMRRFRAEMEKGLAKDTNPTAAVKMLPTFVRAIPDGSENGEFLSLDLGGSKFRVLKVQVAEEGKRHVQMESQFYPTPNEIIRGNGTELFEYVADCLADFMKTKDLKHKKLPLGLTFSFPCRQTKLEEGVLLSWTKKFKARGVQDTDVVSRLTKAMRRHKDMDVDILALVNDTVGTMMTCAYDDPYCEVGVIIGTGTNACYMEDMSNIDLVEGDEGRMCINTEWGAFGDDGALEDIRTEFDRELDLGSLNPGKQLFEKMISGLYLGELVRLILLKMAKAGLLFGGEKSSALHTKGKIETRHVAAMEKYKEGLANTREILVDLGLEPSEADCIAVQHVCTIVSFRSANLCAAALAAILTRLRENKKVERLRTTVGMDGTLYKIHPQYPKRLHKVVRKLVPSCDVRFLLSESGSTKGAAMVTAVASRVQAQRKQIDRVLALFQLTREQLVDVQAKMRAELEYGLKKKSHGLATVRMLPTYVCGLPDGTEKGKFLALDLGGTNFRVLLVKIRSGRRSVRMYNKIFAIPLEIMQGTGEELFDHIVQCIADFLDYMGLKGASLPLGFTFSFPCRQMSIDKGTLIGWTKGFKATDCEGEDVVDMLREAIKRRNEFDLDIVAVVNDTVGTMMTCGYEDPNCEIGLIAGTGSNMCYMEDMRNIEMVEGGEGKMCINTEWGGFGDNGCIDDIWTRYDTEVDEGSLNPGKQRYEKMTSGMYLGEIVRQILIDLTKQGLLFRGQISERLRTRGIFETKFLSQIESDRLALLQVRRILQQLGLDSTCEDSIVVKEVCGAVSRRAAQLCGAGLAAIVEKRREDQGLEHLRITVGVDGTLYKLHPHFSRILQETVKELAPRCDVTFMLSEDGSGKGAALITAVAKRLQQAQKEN
`COCCNC(=O)Nc1ccc2nc(-c3ccco3)c(-c3ccco3)nc2c1`: the inhibition is -20.8% (inactive).

Turning to `CCOC(=O)C1=C(c2ccc(OC)cc2)C(=O)c2ccccc2C1=O`, the inhibition is 75% (inactive). Turning to `CCC(=C/c1sc2ccc3ccccc3c2[n+]1C)/C=C1\Sc2ccc3ccccc3c2N1C`, the inhibition is 24.1% (inactive). Under `O=C1C(Cl)=C(Oc2ccccc2)C(=O)c2ccccc21` stands 77.7% (inactive); under `O=C(CSc1n[nH]c(-c2cccnc2)n1)Nc1ccnc2ccccc12`, 46% (inactive).

For the compound `Cc1ccc2oc(=O)c3cnn(CC(=O)N4CCCCCC4)c3c2c1`, the inhibition is -63.5% (active). The figure for `Nc1ccc2nc3c(=O)[nH]c(=S)[nH]c3nc2c1` is -3.17% (inactive); for `COc1ccc(N(CC(=O)N/N=C/c2cccc3c2OCCO3)S(=O)(=O)c2ccc(NC(C)=O)cc2)cc1` it is 19.1% (inactive). Under `COc1ccc(NC(=O)CSc2ccc(-c3ccco3)nn2)c(OC)c1` stands 70.8% (inactive); under `Clc1cccc(N=C2NN=C(c3ccc4c(c3)OCCO4)CS2)c1`, -99.6% (active). Under `Cc1ccc(N(Cc2cc(=O)[nH]c3ccccc23)C(=O)CCl)cc1` stands 34.5% (inactive); under `O=C(c1cccnc1)N(c1cc2sc(=O)oc2c2ccccc12)S(=O)(=O)c1ccccc1`, -5% (inactive); under `Cc1cc(C(=O)CCl)c(C)n1CC1COc2ccccc2O1` (stereo not given), 11% (inactive). In the case of `O=S(=O)(Nc1ccc(O)c2ccccc12)c1ccc(OC(F)(F)F)cc1`, the inhibition was 19.8% (inactive).

As for `O=c1[nH]c2ccccc2n2c(-c3ccccc3)nnc12`, the inhibition was 58.5% (inactive). Under `CC(=O)N(C1=C(Cl)C(=O)c2ccccc2C1=O)c1ccc(C(=O)O)cc1` stands 64.4% (inactive).

Regarding `CN1c2ccc(C=O)c3c(C=O)ccc(c23)N(C)C1(C)C`, the inhibition is 61.2% (inactive). For `CCn1cc(C(=O)NCc2ccc3c(c2)OCO3)c2cc(OC)c(OC)cc2c1=O`, the inhibition was 45.9% (inactive). Under `COC(=O)c1ccc(NCc2cc(O)ccc2O)cc1` stands 65.1% (inactive).

As to `CCc1ccc2c(c1)C1(NN=C(c3ccccc3)S1)C(=O)N2` (stereo not given), the inhibition is -13.6% (inactive).

As for `C[N+](C)(CCCCCC[N+](C)(C)CCCN1C(=O)c2cccc3cccc(c23)C1=O)CCCN1C(=O)c2cccc3cccc(c23)C1=O`, the inhibition was -82% (active). The figure for `CC(C)(C)Nc1c(N)c(=O)oc2ccccc12` is -27.1% (inactive). Take `O=C(CSc1cccc2cccnc12)N/N=C/c1cccnc1`: the inhibition was -46.6% (active). For `COc1ccc(C(CCN(Cc2ccc(OC)c(OC)c2)C(=O)CCl)c2ccccc2)cc1` (stereo not given), the inhibition was 17.4% (inactive). Under `CCOc1cc(/C=N/n2cnnc2)c(Br)cc1O` stands 28.4% (inactive); under `O=c1ccc2c(-c3ccccc3S(=O)(=O)O)c3ccc(O)c(O)c3oc-2c1O`, 14.4% (inactive). The figure for `CC(=O)/C(=N\Nc1ccc(Cl)cc1Cl)Sc1cccc2cccnc12` is -44.8% (active). The figure for `CCOC(=O)CSc1nc2ccc(C)cc2n2cnnc12` is 63.8% (inactive); for `CCCc1nc2oc3c(OCC)ncnc3c2c2c1COC(C)(C)C2` it is 14.9% (inactive). Consider `Cc1cc(C2=NNC(=Nc3ccc(S(=O)(=O)N4CCOCC4)cc3)SC2)c(C)n1CC1CCCO1` (stereo not given), for which the inhibition was -55.8% (active). The figure for `COc1ccc2c(c1)c(=Cc1ccc(N(C)C)cc1)c1cc(-c3ccccc3)[n+](C)n12` is 31.2% (inactive). The figure for `O=C(NC1=CC(=O)c2ccccc2C1=O)c1ccccc1` is 69.9% (inactive).

As to `Cc1ccc(C(=O)O)cc1-c1ccc(/C=C2\SC(=O)N(CC(=O)Nc3ccc4c(c3)OCO4)C2=O)o1`, the inhibition is 13.9% (inactive). For the compound `Cc1ccc(Nc2nc(-c3sc(NC(=O)c4ccccc4)nc3C)cs2)cc1`, the inhibition is 12.1% (inactive). On to `O=C(Nc1ccccc1Cl)/C(Cl)=C(\Cl)S(=O)c1ccccc1` (stereo not given), for which the inhibition was -5.2% (inactive).

(Values after PubChem BioAssay AID504708 (Sanford-Burnham Center for Chemical Genomics, 2011).)
